Pf Dd2 inh: qHTS Primary assay for Inhibitors of Plasmodium falciparum Dd2 growth in vitro; P. falciparum Dd2 growth, SYBR Green, 72 h; Potency, µM (highest dose often 28.9 µM), without a hit: at the highest dose activity, negative = inhibition, most hits filed as inhibitors; 4.3% of 120,000 active; active = well fitted inhibition curve with a large enough effect;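 also: plate controls were DMSO vehicle for no effect and reference drug for full effect; nearly all actives have a fitted effect of over 65% in size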
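Infected erythrocytes (Dd2, 0.3% parasitemia, 2.5% hematocrit final) are added to compound in RPMI-1640/Albumax II medium, grown 72 h at 37C in low oxygen, then lysed with saponin/Triton-X containing SYBR Green and read by fluorescence.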
Starred values were filed as active, the others as inactive; i = inactive; ! = not active in a repeat; [ ] = remark or other dose. Only a selection was taken, and hits are over-represented in it overall. Potency is read from the fitted curve at half-maximal effect.

SMILES	Pf Dd2 inh
CN(C)c1cccc(Oc2nnnn2[C@H]2CO[C@H]3[C@@H]2OC[C@@H]3NS(=O)(=O)c2ccccc2C#N)c1	-26.7%
COc1ccc(CCC(=O)N2CCCN(c3cc(-c4ccc(OC)cc4)[nH]n3)CC2)cc1	-12.9%
CC(=O)N1C[C@@H]2CCCN3CCC[C@@H]([C@H]23)[C@H]1CCCC(=O)NCCCN1CCCC1=O	38.3%
CN(C)C[C@@H]1CN(Cc2ccncc2)C[C@H]1N	7.9%
O=C(c1ccccc1)N1CCC(N2CC3CC(C2)[C@H]2CCCC(=O)N2C3)CC1 (stereo partly drawn)	11.6%
O=C(c1ccncc1)N1CC2CCC(C1)N2Cc1ccc(-c2cncnc2)cc1	-5.9%
CC(C)(C)c1ccc(-c2cc(C[C@H]3CNCC[C@H]3CC(=O)N3CCN(c4ccc(F)cc4)CC3)no2)cc1	i
CNC(=O)c1cc[nH]c1C1CCCN(C(=O)c2ccc(C)[nH]c2=O)C1 (stereo not drawn)	1.5%
Cc1ccc(NC(=O)c2nn(C)c3c2CS(=O)(=O)c2ccccc2-3)c(Cl)c1	-1.4%
O=C(c1ccccc1Cl)N1CCC2(CC1)CCN(Cc1cccs1)c1ccccc1O2	10µM*
CC(C)S(=O)(=O)N1CCC(OC2CCN(Cc3cccnc3)CC2)CC1	19.5%
O=C1c2c(nc(COc3cc(F)cc(F)c3)n2Cc2ccccc2)NCCN1Cc1ccccc1	-21.3%
Cc1cc(C)cc(CCC(=O)N2CCC3(CC2)C(C(=O)O)CC(=O)N3C)c1 (stereo not drawn)	-21.4%
CCn1c(CN2CCN(C)CC2)nc2ccccc21	-22.9%
CC1=C(C(=O)Nc2ccc(C)cc2C)C(c2cccn2C)n2ncnc2N1 (stereo not drawn)	10.2%
COCCN1CCCC1c1nc(C2CN(C(=O)c3ncccc3C)C2)no1 (stereo not drawn)	i
c1cnc2[nH]cc(-c3nc4ccncc4[nH]3)c2c1	10µM*!
COCCOc1cc(C)c2c(c1C)C[C@H](C(C)C(=O)N1CCOCC1)CC2 (stereo partly drawn)	-3.2%[44.1 µM]
N#Cc1ccc(CN2CCCC3(CN[S+](=O)([O-])c4cccnc4O3)C2)cc1 (stereo not drawn)	i
Cc1ccc(OCCn2cc(C(=O)c3cccs3)c3ccccc32)cc1	3.98µM*
Cc1ccccc1Cn1cc(-c2ccncc2)cc1C(=O)N1CCCC(C)C1 (stereo not drawn)	10µM*
COc1ccccc1N1CCN(C(=O)c2cc3c(-c4ccccc4F)nn(C)c3s2)CC1	11.2µM*
Cc1ccc(NC(=O)NC[C@H]2O[C@@H](CC(=O)NCCN(C)C)[C@H](O)[C@@H]2O)cc1	-19.1%[44.1 µM]
COCCOc1ccc(C(=O)N[C@@H]2CN(C(=O)NCc3ccccc3)CCC[C@H]2O)cc1	17.1%
CCN1c2cc(C(=O)NCc3ccccc3)ccc2C(=O)N2CCCCC21 (stereo not drawn)	-4.3%
SMILES	Pf Dd2 inh
CCn1ncc(CN(C)C(=O)c2c(C)oc3c2CN(Cc2ccc(OC)cc2)CC3)c1C	11.2µM*
COc1cccc(-c2ccccc2NC(=O)C2CCN(Cc3cc(OC)ccc3O)CC2)c1	2.24µM*
CCN(CC)C(=O)N1CCCC(Cc2ncc(C)n2Cc2ccc(F)cc2)C1 (stereo not drawn)	3.55µM*
Cc1nc(CCNC(=O)[C@H]2CCC[C@H](O)C2)nc2c1CCC2	-14.2%
CCOC(=O)C1=C(C)N=C2SC=C(CC(=O)Nc3ccc(OC)cc3)N2C1c1cccc(OC)c1 (stereo not drawn)	-10.6%
COc1ncccc1-c1cc(-c2c(C)noc2C)cc2c1C(=O)N(C)C2=O	i
Cc1cccc(NC(=O)Cn2c(N(C)Cc3ccccc3)nc(C)cc2=O)c1	5.01µM*
CCCn1cc(CNC(=O)c2ccc(CC3CCCNC3)cc2)cn1 (stereo not drawn)	i
COc1ccc(C(=O)N[C@H]2CC[C@]3(C)CC[C@@H]4[C@H](OC(=O)[C@H]4C)[C@H]3[C@@H]2C)cc1	-4.4%[44.1 µM]
O=C(NCc1ccc2c(c1)OCO2)C1CN(Cc2ccccc2)C(=O)N1 (stereo not drawn)	-3.7%
COc1cc2c(cc1OC)C(CNC(=O)c1cccs1)N(C(=O)Nc1ccccc1)CC2 (stereo not drawn)	8.91µM*
COc1ccc(NC(=O)Cn2cc(C(=O)C3CC3)c3ccccc32)cc1	0.0%
Cc1csc(Nc2ccc3ncn(Cc4ccccn4)c(=O)c3n2)n1	-21.4%[44.1 µM]
Cc1ccc(NC(=O)CN2C(=O)COc3ccc(S(=O)(=O)N4CCCCC4)cc32)cc1Cl	5.7%
Cc1cnc(CC2CCN(S(=O)(=O)Cc3ccccc3)C2)n1C(C)C (stereo not drawn)	4.47µM*
O=C(N[C@@H]1CN(Cc2ccccn2)CCC[C@H]1O)c1ccc(OCc2ccccc2)cc1	2.51µM*
CN(CC[C@H]1CN(C(=O)c2ccnc(Cl)c2)CC[C@H]1CC(=O)O)c1ccccc1	i
CN1CCN(c2ccc3nnc(-c4cc(C(=O)Nc5cccc(Cl)c5)ccn4)n3n2)CC1	i
O=C(NCc1csc(-c2cnccn2)n1)[C@H]1CCC[C@H](O)C1	-10.8%
COc1ccc2c(CNCc3cccs3)c(C(=O)O)n(Cc3ccccc3)c2c1	-17.6%
O=C(NCc1ccccc1-n1ccnc1)C1CC(=O)N(Cc2cccnc2)C1 (stereo not drawn)	8.5%
Cc1ccc(NS(=O)(=O)c2cc(Br)cc3c2N(C(=O)C2CC2)CC3)cc1C	-24.1%
OC1(CN2CCC(OCc3ccccn3)CC2)CNCCOC1 (stereo not drawn)	-18.8%
CC(C)COc1ccc(C(=O)NCC2(N3CCN(C)CC3)CCCCC2)cc1	10µM*
Oc1ccccc1-c1cc(-c2cccnc2)c2cncn2c1	0.355µM*
SMILES	Pf Dd2 inh
NCc1cccc(-c2cccc(Cl)c2)c1	12.6µM*
CC(=O)NC[C@@H]1C=C(C)[C@H](CC(=O)NCc2cccnc2)C[C@H]1C(C)C	40.2%[44.1 µM]
Cc1cc(NC(=O)CN2C(=O)NC(c3ccc(Cl)cc3)C3=C2COC3=O)ccc1Br (stereo not drawn)	-0.6%
O=C(CCCc1nc(-c2ccccc2)no1)Nc1cc(C(F)(F)F)cc(C(F)(F)F)c1	-9.1%
COc1ccc(N2CC(c3noc(-c4ccc5c(c4)OCO5)n3)CC2=O)cc1 (stereo not drawn)	89.6%
O=C(Cn1c(=O)c2c(n1Cc1ccccc1)CN(Cc1ccccc1)CC2)NCc1ccc2c(c1)OCO2	-3.7%
COCCc1noc([C@@H]2CN(C3CCCCCC3)C[C@H]2CO)n1	-7.1%
CCOC(=O)c1ccc(N2C(=O)c3[nH]nc(-c4ccccc4)c3C2c2cccs2)cc1 (stereo not drawn)	7.08µM*
COc1ccc(-c2ccnc3nc(CCc4ccc(OC)c(OC)c4)nn23)cc1	-11.5%
COc1cc(OC)c(C(=O)N2CC[C@H](CO)[C@@H](O)C2)cc1OC	-2.6%
CCOC(=O)C1=C(C)N=C2SC=C(CC(=O)Nc3ccc(OC)cc3)N2C1c1ccccc1F (stereo not drawn)	4.47µM*
Cc1nc(CC2CCN(C(=O)c3ccccc3)CC2)n[nH]1	24.8%
CCCN1C(=O)c2[nH]nc(-c3ccc(F)cc3)c2C1c1ccc(O)c(OCC)c1 (stereo not drawn)	i
Cc1noc(C)c1[S+](=O)([O-])N1CCC(c2nn(-c3ccc(F)cc3)c(=O)[nH]2)CC1	i
COc1ccc2nc3n(c2c1)[C@@H](CNCc1ccccc1)COC3	7.08µM*
COc1ccc(C2Cn3nnc(-c4nc(-c5ccc(Cl)cc5)no4)c3CO2)cc1 (stereo not drawn)	i
CC1(C(=O)N2CCCC2C(=O)Nc2cccc(-n3cccn3)c2)CC1 (stereo not drawn)	-9.5%
O=c1c2nc(NCc3ccccc3)ccc2ncn1Cc1ccccc1	i
COc1ccccc1-c1nnc([C@H]2CCN(Cc3ccc(C(=O)O)cc3)C2)o1	i

Source: PubChem (National Center for Advancing Translational Sciences (NCATS))
